Reference: PMC5700166
Residue numbers refer to the chain shown, from its start.

Tests used:
Experiment in all cases: protein-binding microarray (PBM); PBM: ~300 nM protein, 6 mM HEPES pH 7.8, 80 mM KCl, 0.5 mM EDTA, 0.5 mM EGTA, 6% glycerol, 35 ng/ul poly-dIdC, 1% milk, 1 h, room temperature; Ap Aiptasia and Nv Nematostella (sea anemones) / Co Capsaspora / Aq Amphimedon (sponge) / Dm Drosophila / Hu human; RHD is the Rel homology domain; high values mean tight binding
Conditions in all cases: dsDNA, one strand shown
[1] = target: T1, GST-Ap-NF-kB RHD (Exaiptasia pallida (Aiptasia), UniProt A0A913YAJ5 2-422)
T1 sequence: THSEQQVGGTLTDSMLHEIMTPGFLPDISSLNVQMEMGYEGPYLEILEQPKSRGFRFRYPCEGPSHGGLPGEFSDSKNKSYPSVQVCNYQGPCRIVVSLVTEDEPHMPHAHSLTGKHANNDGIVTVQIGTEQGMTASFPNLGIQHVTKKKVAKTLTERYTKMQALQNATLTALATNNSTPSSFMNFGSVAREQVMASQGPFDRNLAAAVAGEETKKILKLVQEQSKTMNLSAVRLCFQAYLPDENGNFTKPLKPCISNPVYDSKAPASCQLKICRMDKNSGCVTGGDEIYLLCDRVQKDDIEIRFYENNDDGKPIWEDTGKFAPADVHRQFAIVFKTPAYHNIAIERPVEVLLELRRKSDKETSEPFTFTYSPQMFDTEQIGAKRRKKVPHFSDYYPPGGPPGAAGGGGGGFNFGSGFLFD

[2] = target: T2, GST-Nv-NF-kB (Cys allele) (Nematostella vectensis, UniProt E5G601 2-411)
T2 sequence: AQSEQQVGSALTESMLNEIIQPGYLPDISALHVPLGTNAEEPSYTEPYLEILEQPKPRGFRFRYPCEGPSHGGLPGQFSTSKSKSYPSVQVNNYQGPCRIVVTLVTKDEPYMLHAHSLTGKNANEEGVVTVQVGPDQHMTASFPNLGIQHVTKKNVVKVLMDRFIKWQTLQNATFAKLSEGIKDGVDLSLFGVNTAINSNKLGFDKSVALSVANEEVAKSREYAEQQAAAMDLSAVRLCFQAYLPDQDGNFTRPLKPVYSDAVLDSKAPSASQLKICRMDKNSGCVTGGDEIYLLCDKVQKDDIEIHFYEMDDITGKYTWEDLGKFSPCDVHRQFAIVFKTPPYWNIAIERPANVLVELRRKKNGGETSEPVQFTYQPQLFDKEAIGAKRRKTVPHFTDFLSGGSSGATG

[3] = target: T3, GST-Nv-NF-kB (Ser allele) (Nematostella vectensis, UniProt A7UNT2 2-411)
T3 sequence: T2 sequence with Q21R, C66S, S207N, E215Q, V217A, E225K, A268E, D399E

[4] = target: T4, GST-Co-NF-kB (Capsaspora owczarzaki, UniProt F1ARL5 200-546)
T4 sequence: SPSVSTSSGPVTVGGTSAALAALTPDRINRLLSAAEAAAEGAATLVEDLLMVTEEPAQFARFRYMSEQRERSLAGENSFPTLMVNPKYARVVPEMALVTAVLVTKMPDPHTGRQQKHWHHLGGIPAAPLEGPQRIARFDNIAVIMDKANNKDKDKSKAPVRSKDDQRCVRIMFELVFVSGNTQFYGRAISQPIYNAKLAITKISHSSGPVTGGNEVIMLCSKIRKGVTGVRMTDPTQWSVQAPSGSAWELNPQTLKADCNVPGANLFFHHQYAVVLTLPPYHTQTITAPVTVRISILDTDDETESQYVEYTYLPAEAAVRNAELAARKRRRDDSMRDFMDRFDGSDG

[5] = target: T5, GST-Dm-Relish (Drosophila melanogaster, UniProt Q94527 99-473)
T5 sequence: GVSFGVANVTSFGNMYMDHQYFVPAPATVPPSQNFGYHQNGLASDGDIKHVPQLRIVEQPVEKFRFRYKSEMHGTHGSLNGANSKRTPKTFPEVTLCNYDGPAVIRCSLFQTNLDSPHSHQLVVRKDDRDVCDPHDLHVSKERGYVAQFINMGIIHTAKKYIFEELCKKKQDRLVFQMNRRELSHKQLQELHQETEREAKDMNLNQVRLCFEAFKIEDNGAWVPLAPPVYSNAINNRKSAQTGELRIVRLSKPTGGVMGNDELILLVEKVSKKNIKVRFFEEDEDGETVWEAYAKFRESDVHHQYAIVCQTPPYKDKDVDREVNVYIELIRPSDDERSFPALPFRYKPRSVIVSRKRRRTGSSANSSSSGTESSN

[6] = target: T6, GST-Aq-NF-kB (Amphimedon queenslandica, UniProt A9Y5G7 2-389)
T6 sequence: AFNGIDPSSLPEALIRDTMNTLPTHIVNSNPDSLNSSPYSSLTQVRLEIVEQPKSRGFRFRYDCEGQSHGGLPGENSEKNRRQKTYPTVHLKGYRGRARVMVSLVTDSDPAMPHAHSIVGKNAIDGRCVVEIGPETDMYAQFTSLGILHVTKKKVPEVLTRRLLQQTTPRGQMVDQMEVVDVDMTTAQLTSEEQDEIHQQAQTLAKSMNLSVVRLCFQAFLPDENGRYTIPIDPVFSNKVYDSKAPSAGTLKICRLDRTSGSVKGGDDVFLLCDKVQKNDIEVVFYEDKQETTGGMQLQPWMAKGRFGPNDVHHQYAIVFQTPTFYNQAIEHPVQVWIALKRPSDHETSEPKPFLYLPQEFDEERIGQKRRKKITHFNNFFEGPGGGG

[7] = target: GST-Hu-p50 (Homo sapiens, UniProt P19838 7-356)
Chain of GST-Hu-p50 (P19838 7-356): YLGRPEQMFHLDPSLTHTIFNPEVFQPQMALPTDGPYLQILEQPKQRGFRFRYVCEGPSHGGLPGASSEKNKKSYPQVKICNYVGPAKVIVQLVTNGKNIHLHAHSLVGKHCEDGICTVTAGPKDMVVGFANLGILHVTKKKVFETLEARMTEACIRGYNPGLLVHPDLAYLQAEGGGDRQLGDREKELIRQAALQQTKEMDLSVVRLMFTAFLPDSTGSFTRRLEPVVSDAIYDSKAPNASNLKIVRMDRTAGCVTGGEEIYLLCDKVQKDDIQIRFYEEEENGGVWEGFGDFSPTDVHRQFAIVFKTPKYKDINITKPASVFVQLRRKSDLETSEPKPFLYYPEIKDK

Sequence	binding signal [1] [z-score]	binding signal [2] [z-score]	binding signal [3] [z-score]	binding signal [4] [z-score]	binding signal [5] [z-score]	binding signal [6] [z-score]	binding signal [7] [z-score]
CCGATTAACATCAGGGAAATCCCTGATGTTAATCGGGTCTTGATTCGCTTGACGCTGCTG	9.75	11.4	9.68	4.02	10.3	10.9	7.17
CCGATTAACATCAGGGAGAACCCTGATGTTAATCGGGTCTTGATTCGCTTGACGCTGCTG	4.28	3.85	1.28	1.72	4.39	6.47	2.75
CCGATTAACATCAGGGGAACAACTGATGTTAATCGGGTCTTGATTCGCTTGACGCTGCTG	5.15	4.83	5.57	5.75	8.64	5.43	3.48
CCGATTAACATCAAAACACTCCCTGATGTTAATCGGGTCTTGATTCGCTTGACGCTGCTG	2.25	3.3	2.69	2.06	1.28	4.45	2.59
CCGATTAACATCAGGGAAAAACATGATGTTAATCGGGTCTTGATTCGCTTGACGCTGCTG	3.76	5.03	7.18	5.51	6.52	5.27	4.03
CCGATTAACATCAGGATTCCCCCTGATGTTAATCGGGTCTTGATTCGCTTGACGCTGCTG	11.3	10.5	9.81	8.01	10.2	8.67	7.26
CCGATTAACATCACGAAACCCCCTGATGTTAATCGGGTCTTGATTCGCTTGACGCTGCTG	8.57	6.39	7.65	2.69	8.51	6.37	7.11
CCGATTAACATCAGGAATATCCCTGATGTTAATCGGGTCTTGATTCGCTTGACGCTGCTG	2.84	3.66	2.12	1.54	2.78	6.03	3.26
CCGATTAACATCAGGCATTCCCCTGATGTTAATCGGGTCTTGATTCGCTTGACGCTGCTG	6.9	8.51	7.12	3.19	7.67	7.93	5.74
CCGATTAACATCAAAGATCCCCCTGATGTTAATCGGGTCTTGATTCGCTTGACGCTGCTG	7.86	7.46	7.79	6.69	8.85	6.88	6.85
CCGATTAACATCAATTTCCCCCATGATGTTAATCGGGTCTTGATTCGCTTGACGCTGCTG	7.52	7.6	8.86	10.7	4.97	6.34	6.86
CCGATTAACATCAGAAGTTCCCCTGATGTTAATCGGGTCTTGATTCGCTTGACGCTGCTG	7.97	8.26	8.1	7.36	8	7.04	5.84
CCGATTAACATCAGGGGGAACCCTGATGTTAATCGGGTCTTGATTCGCTTGACGCTGCTG	8.64	7.75	7.25	8.49	9.93	8.13	6.39
CCGATTAACATCAAGATTTCCCATGATGTTAATCGGGTCTTGATTCGCTTGACGCTGCTG	2.43	4.42	4.61	4.11	2.29	3.35	3.33
CCGATTAACATCAAGGTTCCCCCTGATGTTAATCGGGTCTTGATTCGCTTGACGCTGCTG	8.03	6.89	7.86	9.24	5.67	5.62	5.92
CCGATTAACATCAGGGGGTATAATGATGTTAATCGGGTCTTGATTCGCTTGACGCTGCTG	5.4	3.26	4.36	5.2	3.02	3.48	4.16
CCGATTAACATCAAATGCCCCCCTGATGTTAATCGGGTCTTGATTCGCTTGACGCTGCTG	5.13	4.38	3.91	5.28	4.71	5.31	4.49
CCGATTAACATCAGCCCGGGAAATGATGTTAATCGGGTCTTGATTCGCTTGACGCTGCTG	2.45	2.27	2.11	3.24	1.04	2.09	1.28
CCGATTAACATCAGGGCAACCCCTGATGTTAATCGGGTCTTGATTCGCTTGACGCTGCTG	3.77	2.55	1.13	1.28	4.15	5.95	3.08
CCGATTAACATCAGGGGGGTTAATGATGTTAATCGGGTCTTGATTCGCTTGACGCTGCTG	4.64	4.44	4.14	3.92	6.25	4.51	4.97
CCGATTAACATCAGAACTTCCCCTGATGTTAATCGGGTCTTGATTCGCTTGACGCTGCTG	7.33	9	7.95	6.75	7.85	7.57	6.4
CCGATTAACATCAAATATCCCCATGATGTTAATCGGGTCTTGATTCGCTTGACGCTGCTG	6.82	6.83	7.36	4.59	4.81	4.67	5.18
CCGATTAACATCAAAATCCCCCTTGATGTTAATCGGGTCTTGATTCGCTTGACGCTGCTG	10.1	10.7	12.1	6.3	10.2	8.68	8.9
CCGATTAACATCACATTTCCCCCTGATGTTAATCGGGTCTTGATTCGCTTGACGCTGCTG	6.84	6.99	10.2	9.84	4.03	5.23	6.55
